# Shown are actives, neighbours in structure and some others; about 6.1% of the full set was active somewhere.
# D1 antagonist: antagonists of human D1 dopamine receptor. P21728. HEK293 TREx D1 cells, calcium flux, dopamine EC80; hits give low values. activity change, negative = inhibition, % at 10 µM. actives 3.2% (n = 360,000). AID 504652; in the data active = activity change below about -30%; note: % is set by controls: 0 for no effect and ±100 for the full control effect
#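 Tetracycline-induced HEK293 Trex D1 cells, force-coupled to calcium, dye-loaded; compounds added and read 180 s, then EC80 dopamine added and calcium flux tracked kinetically another 180 s.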
# D1 PAM: potentiators of human D1 dopamine receptor | potentiation, % at 10 µM | P21728 | actives 0.036% (n = 360,000) | HEK293 TREx D1 cells, calcium flux, dopamine EC20 potentiation; in the data active = potentiation above about 30%; note: 0% is about no effect
# D3 ag: activates the human D3 dopamine receptor; D3R DiscoveRx beta-arrestin cells, luminescence, 90 min; max activation, %; actives 0.58% (n = 410,000); in the data active = max activation above about 30%; note: 0% is about no effect
#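 Cells at 1500/well, incubated overnight, then treated with pinned compounds (dopamine as control) for 90 min at 37 degrees C. DiscoveRx reagent added for 30 - 60 minutes at room temperature; luminescence read.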
# DRD3 antagonist: antagonists of human D3 dopamine receptor; actives 2.5% (n = 360,000); AID 652054; max response, negative = inhibition, %; P35462; D3R cells, DiscoveRx beta-arrestin luminescence, antagonist mode; hits give low values; in the data active = max response below about -50%; inconclusive = no clear call, values can overlap the other calls; note: % is set by controls: 0 for no effect and ±100 for the full control effect
#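 Cells plated overnight at 1500 cells/well, then exposed to library compounds with dopamine controls for 90 minutes at 37 degrees C. DiscoveRx reagent added for 30–60 minutes at room temperature; luminescence read, quantitative HTS format.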
# D1 ag: activates the human D1 dopamine receptor; P21728; HEK293 T-REx D1 cells, calcium flux, agonist mode; activation, % at 2 µM; actives 1% (n = 360,000); AID 504660; in the data active = activation above about 30%; note: 0% is about no effect
#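 Inducible HEK293 T-REx D1 cells, force-coupled to calcium signalling, were plated at 4000 cells/well with tetracycline and held overnight at 30 C. After no-wash calcium dye loading, compound-evoked calcium rise over 180 s flagged agonists.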
# ERG-DNA inh: inhibitors of human ERG Ets domain-DNA interaction; Potency, µM (top dose mostly 76.9 µM), inactives show top-dose FP activity, negative = inhibition, hits mostly inhibitors; AID 624246; actives 0.028% (n = 370,000); P11308; fluorescence polarization, His-ERG Ets domain / labelled DNA; active = well fitted inhibition curve with a large enough effect in the polarisation, with a control signal flat; inconclusive = small, poorly fitted or top-dose-only effect, or effect the other way, or a change in a side signal; inactive = no such curve, though single readings can be large or run the other way; the % refers to the polarisation;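 note: polarization taken with two DNA probes labelled with fluorescein and Texas red; potency is the fitted concentration of half-maximal effect; % of control where 0% means no effect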
# Target sequence (P11308 whole entry, looked up, the tested form may be a part): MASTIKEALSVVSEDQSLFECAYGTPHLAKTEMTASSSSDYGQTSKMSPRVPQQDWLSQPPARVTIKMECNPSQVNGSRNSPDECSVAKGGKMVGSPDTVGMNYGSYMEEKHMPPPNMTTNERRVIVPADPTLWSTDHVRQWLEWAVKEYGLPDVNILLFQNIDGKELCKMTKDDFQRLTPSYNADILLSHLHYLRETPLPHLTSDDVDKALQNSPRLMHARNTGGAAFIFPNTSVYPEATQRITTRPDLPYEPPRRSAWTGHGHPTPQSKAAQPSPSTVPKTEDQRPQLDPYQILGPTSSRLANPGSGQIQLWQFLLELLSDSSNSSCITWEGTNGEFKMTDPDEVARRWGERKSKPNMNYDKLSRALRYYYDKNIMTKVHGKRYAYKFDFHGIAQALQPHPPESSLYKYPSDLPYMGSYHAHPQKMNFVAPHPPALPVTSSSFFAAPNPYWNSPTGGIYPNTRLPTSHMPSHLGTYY
#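 His-tagged ERG Ets domain (1 uM in the protein solution; 300mM KCl, 50mM Tris-HCl, 1mM EDTA, 1mM DTT, pH 7.5) received compound, then a probe mix of 5 nM fluorescein-DNA and 100nM Texas-615-DNA. Fluorescence polarization was read for both dyes.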
# * marks the source's active call; other numbers are inactive results; u = inconclusive; x = no result shown.
SMILES,D1 antagonist,D1 PAM,D3 ag,DRD3 antagonist,D1 ag,ERG-DNA inh
Cc1cc(C)n2c(SCc3ccc(Cl)cc3Cl)nnc2n1,8,10,6,-6,42*,-1%
Cc1ccc(OCC(=O)Nc2ccc3c4c(cccc24)CC3)c(C)c1,0,0,20,8,5,0%
COc1ccc(/C=C2\CCCc3c2nc2ccccc2c3C(=O)O)cc1OC,-35*,-9,x,x,236*,x
CCOC(=O)c1cc(C#N)c(SC)nc1C,2,0,6,4,1,1%
Cc1ccc2onc(CC(=O)Nc3cccc(C(F)(F)F)c3)c2c1,-75*,-6,-17,x,0,0%
COc1cc(NC(=O)c2ccc(Br)o2)c(C(=O)O)cc1OC,-19,-2,-1,u,0,-9%
Cc1nn(C(C)C(=O)Nc2ccccc2C(F)(F)F)c(=O)c2c1sc1ccccc12 (stereo unspecified),-47*,-3,-12,x,1,4%
COc1cccc(CNc2nc3ccc(NC(C)=O)cc3s2)c1,x,x,12,-17,x,12%
O=C(Nc1ccccc1Sc1ccccc1)c1ccc(F)cc1,1,-3,1,-1,2,-6%
COc1ccccc1NC(=O)C1=C(C)NC2=C(C(=O)CCC2)C1c1ccc2c(c1)OCO2 (stereo unspecified),-16,-3,3,-11,1,x
CCOC(=O)N1CCc2c(sc3c2c(=O)n(-c2ccc(CC)cc2)c(=O)n3CC(=O)c2ccccc2)C1,1,-4,6,x,4,-6%
CCOC(=O)Cc1csc(NC(=O)CN(C)S(=O)(=O)c2cccc3cccnc23)n1,-46*,x,-4,-18,5,3%
CCOc1ccccc1N1CCN(Cc2ccc(OC)c(OC)c2)CC1,-22,-3,-5,0,5,-5%
O=C(NCC(=O)N1CCN(c2ccccc2O)CC1)c1ccccc1,14,x,9,16,20,-11%
CCCN1CCN(CCCNC(=O)Cn2c(-c3cccs3)cc3cc(Cl)ccc32)CC1,-18,-1,-11,x,35*,-7%
CC(CNC(=O)c1cc(-c2ccccc2)n[nH]1)c1ccccc1 (stereo unspecified),-51*,-3,0,x,0,-1%
CCc1ccccc1NC(=O)Cn1c(=O)n(CCCCCC(=O)NCc2ccc(C)cc2)c(=O)c2sccc21,-1,1,-9,x,5,1%
COC(=O)c1ccc(NC(=O)CN2CCN(S(=O)(=O)c3cc(Cl)ccc3OC)CC2)cc1,2,-6,10,3,38*,-2%
Cc1nn(C)cc1/C=C1\SC(=S)NC1=O,3,3,0,-70*,3,11%
Cc1nn2cc(-c3ccccc3)nc2[nH]c1=O,22,-1,3,144,2,-2%
CC1CCN(c2ccc3c(c2)S(=O)(=O)c2cccc(C(=O)NC4CC4)c2C3=O)CC1,x,x,52*,50,x,27%
COCCN(C(=O)c1c(C)noc1C)c1c(N)n(CC(C)C)c(=O)[nH]c1=O,-11,-6,3,24,0,x
COc1cccc(/C=c2\s/c(=C/C(=O)c3ccc(C)cc3)[nH]c2=O)c1OC,-9,-3,-11,7,6,15%
O=C(c1ccc(Cn2cc(Br)cn2)cc1)N1N=C(C(F)F)CC1(O)C(F)F (stereo unspecified),71,-2,-2,-8,48*,-12%
COc1ccc(OC(C)C(=O)N(C)Cc2nc(-c3ccc(C)cc3)no2)cc1 (stereo unspecified),-3,-2,13,15,11,1%
CS(=O)(=O)N(CC(=O)N1CCc2ccccc2C1)c1cccc([N+](=O)[O-])c1,-78*,-4,-9,-3,1,-7%
COc1ccc(Nc2nc(NCc3ccco3)nc(N/N=C/c3ccccc3)n2)cc1,16,4,-6,-51*,0,13%

# Compound activity (PubChem BioAssay)
